We go through 11 molecules from PubChem BioAssay (NCATS).

Records with an inconclusive call do not appear. Where a call stands in place of a potency, no number is given. Unmarked numbers belong to inactive results. Active and inactive are the calls of the source. Calls follow the shape of the dose curve; as a rule, active = well fitted inhibition curve with a large enough effect; inconclusive = small, poorly fitted or top-dose-only effect; inactive = no such curve, though single readings can be large or run the other way.
Potency is read from the fitted curve at half-maximal effect.

The target in the experiment is Cytochrome P450 2C9 (Homo sapiens) (UniProt P11712). In words: qHTS for inhibitors of CYP2C9 against the NCATS DSHEA and TCM libraries (AID 1919973).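 As to activity change, negative = inhibition: luminogenic pro-luciferin CYP2C9 substrate turned into luciferin with NADPH regeneration.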 As to conditions: recombinant CYP2C9 enzyme activity, luminescence; series mostly up to 34.1 µM. An excerpt: Assay Development and Screening Technology Laboratory (ADST)
Sequence of Cytochrome P450 2C9 (Homo sapiens) (P11712 whole entry, looked up): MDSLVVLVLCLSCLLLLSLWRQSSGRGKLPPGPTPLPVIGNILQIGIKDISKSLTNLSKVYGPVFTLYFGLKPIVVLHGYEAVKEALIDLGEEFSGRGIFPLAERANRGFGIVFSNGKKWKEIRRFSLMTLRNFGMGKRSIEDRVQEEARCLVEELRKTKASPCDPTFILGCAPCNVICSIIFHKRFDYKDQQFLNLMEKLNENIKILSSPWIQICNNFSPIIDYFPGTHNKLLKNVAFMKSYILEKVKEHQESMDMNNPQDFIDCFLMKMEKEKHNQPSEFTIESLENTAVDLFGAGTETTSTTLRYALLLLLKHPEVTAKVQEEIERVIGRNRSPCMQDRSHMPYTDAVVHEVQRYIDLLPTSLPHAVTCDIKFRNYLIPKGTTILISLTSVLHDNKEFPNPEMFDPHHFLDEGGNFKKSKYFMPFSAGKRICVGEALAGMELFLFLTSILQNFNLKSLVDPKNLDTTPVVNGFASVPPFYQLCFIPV
National Center for Advancing Translational Sciences (NCATS), Rockville, MD
National Institute of Health (NIH), Bethesda, Maryland
Dietary Supplements and Natural Products have minor oversight of their safety and efficacy. We assembled a collection of Dietary Supplements and Natural Products (DSNP) as well as Traditional Chinese Medicinal (TCM) Plant extracts, which were screened against an in vitro panel of assays, including a liver cytochrome p450 enzyme panel, CAR/PXR signaling pathways, and P-gp transporter assays, to assess their activity. This pipeline facilitated the interrogation of Natural Product-Drug Interaction (NaPDI) through prominent metabolizing pathways. In addition, we compared the activity profiles of the DSNP/TCM substances with those of an approved drug collection. Many of the approved drugs have well-annotated mechanisms of action (MOA) while the MOAs for most of the DSNP and TCM samples remain unknown. Based on the premise that compounds with similar activity profiles tend to share similar targets or MOA, we clustered the library activity profiles to identify overlap with the NCATS Pharmaceutical Collection to predict the MOAs of the DSNP/TCM substances. Overall, we highlight four significant bioactivity profiles (measured by p-values) as examples of this prediction. To assess broad cytotoxicity, we employed screening against a HepG2 cell line. In addition, transporter-mediated drug interactions are utilized in the characterization of DDIs using a P-glycoprotein (P-gp) assays. To profile potential P-gp activity, a differential cell viability was measured against two cell lines: a parental KB-3-1 human cervical adenocarcinoma cell line and the drug-resistant subline KB-8-5-11 that overexpresses P-gp.
To this end, we profiled both collections for potential CAR and/or PXR activity, employing a previously published 1536-well qHTS assay.
[1] Lee TD, et al. A High-Throughput Screen of a Library of Therapeutics Identifies Cytotoxic Substrates of P-glycoprotein. Mol Pharmacol. Nov 2019;96(5):629-640. doi:10.1124/mol.119.115964
PROTOCOL TABLE (as described by Inglese J, Shamu CE and Guy RK. 2007)
SEQUENCE No. (e.g., 1, 2, 3, etc.); […] (e.g., Cells, Incubation, Reagent, etc.); VALUE; DESCRIPTION.
1; Reagent; 2 uL; cytochrome P450 enzyme and luciferin substrate or buffer only, white solid-bottom Greiner plate.
2; Compounds and control; 16 nL; Kalypsis pintool (Wako USA) equipped with a 1536-well pin head to transfer to the assay plates.
3; Incubation; 15 min; room temperature.
4; Reagent; 2 uL; nicotinamide adenine dinucleotide phosphate (NADPH).
5; Incubation; 30 - 45 min; room temperature in the dark.
6; Reagent; 4 uL; P450-Glo assay detection reagent.
7; Centrifuge; 1000 RPM; 15 seconds.
8; Incubation; 30 min; room temperature.
9; Read; Luminescence; ViewLux plate reader.
NOTES (numbers refer to Sequence numbers above)
1. A 2 uL mixture of corresponding enzymes and luciferin substrate (final concentrations CYP enzyme-specific and pro-luciferin substrate-specific) or minus-enzyme (assay buffer conditions supplied by the manufacturer for respective enzyme isoform; typically, 100 mM KPO4) and luciferin substrate were dispensed using a BioRAPTR FRD (Beckman Coulter, Brea, CA) into columns of a 1536-well white solid-bottom medium binding plate (Greiner Bio-One, Monroe, NC). Five isoforms of cytochrome P450 were used (CYP1A2, CYP2C9, CYP2C19, CYP2D6, and CYP3A4).
2. Substances (final concentrations of most substances ranged from 19.5 nM to 39.8 uM) and controls (CYP-specific) were transferred (16 nL) via pintool (Wako Automation, Richmond, VA). Intraplate controls furafylline (CYP1A2), sulfaphenazole (CYP2C9), ketoconazole (CYP2C19), quinidine (CYP2D6), and ketoconazole (CYP3A4) were used correspondingly.
3. Assay plates were incubated at room temperature for 15 min.
4-5. […]
Background: In qHTS, concentration-response curves come from the screen itself.
For `CC1=CCC2CC1C2(C)C` (stereo unspecified), the Potency entry is “inactive”.

In the case of `CC/C=C\C/C=C\C/C=C\C/C=C\C/C=C\C/C=C\CCC(=O)O`, the Potency result is “inactive”. For the molecule `CC/C=C\C/C=C\C/C=C\C/C=C\C/C=C\CCCC(=O)O`, the Potency result is “inactive”. Take `C=C1CC[C@H](O)C/C1=C\C=C1/CCC[C@]2(C)[C@@H]([C@H](C)CCCC(C)C)CC[C@@H]12`: the Potency is 25.1 µM (active).

`CC/C=C\C/C=C\C/C=C\CCCCCCCC(=O)O`: the Potency is 7.94 µM (active). For `O=C(O)/C=C/c1ccccc1`, the Potency entry was “inactive”. Consider `CCCCC/C=C\C/C=C\C/C=C\CCCCC(=O)O`, for which the activity change, negative = inhibition is -2.07% [at 4.27 µM]. Regarding `CC(C)=CCC/C(C)=C/C=C/C(C)=C/C=C/C(C)=C/C=C/C=C(C)/C=C/C=C(C)/C=C/C=C(\C)CCC=C(C)C`, the Potency result is “inactive”.

Take `COC1=C(OC)C(=O)C(C/C=C(\C)CC/C=C(\C)CC/C=C(\C)CC/C=C(\C)CC/C=C(\C)CC/C=C(\C)CC/C=C(\C)CC/C=C(\C)CC/C=C(\C)CCC=C(C)C)=C(C)C1=O`: the Potency entry is “inactive”. Still for that read-out and setting: with `CC(C)=CCC/C(C)=C/CC/C(C)=C/CC/C(C)=C/CC1=C(C)C(=O)c2ccccc2C1=O` the figure was 14.1 µM (active); with `CCCCCCCCCCCC(=O)OCC(O)CO` (stereo unspecified), “inactive”.
